Assay outcomes as filed in PubChem.
Rows were chosen to be rich in hits. Some 7.3% of all compounds tested hit in one or more screens of this group.
HCMV antiviral: qHTS Assay for inhibitors of the human cytomegalovirus (HCMV). HFF cells, HCMV-luciferase reporter, 72 h; active compounds read low. activity change, negative = inhibition, % at 57.5 µM. actives 4.5% (n = 410,000). AID 1259415, 2018; in the data active = activity change below about -60%; inconclusive = no clear call, values can overlap the other calls; inactive = above about -39%
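Human foreskin fibroblasts infected with luciferase-reporter HCMV at MOI 1 PFU/cell, compounds at two doses. Luciferase measured 72 h post infection; normalized to buffer-only basal and Salinomycin (10uM) controls.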
FMDV antiviral: High Throughput Screening for Foot and Mouth Disease Virus Antivirals. FMDV antiviral cell-based qHTS. Potency, µM (highest dose often 57.9 µM), for inactives: top-dose activity change, negative = inhibition, usual class: inhibitors. actives 1.2% (n = 410,000); calls by dose curve; tested in HEK293T cells; note: read-out not given here; potency is the fitted concentration of half-maximal effect; nearly all actives have a fitted effect of over 45% in size
HCV inhibitor: qHTS Assay for Inhibitors of Hepatitis C Virus (HCV); Huh7.5.1 HCVcc-Cre infection, luciferase reporter, 44 h; Potency, µM (series often up to 41.8 µM), without a hit: top-dose activity change, negative = inhibition, actives largely listed as inhibitors; actives 3.4% (n = 340,000); AID 651820, 2012; active = well fitted inhibition curve with a large enough effect; inconclusive = small, poorly fitted or top-dose-only effect, or another doubt; inactive = no such curve, though single readings can be large or run the other way; note: potency is the fitted concentration of half-maximal effect
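Antiviral activity was scored by luciferase reporter output from cells infected with HCVcc-Cre (~0.5 moi) in presence of compound, 44 h infection period, cells seeded 1,000/well 4 h prior.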
Vaccinia Venus: qHTS for Stage-Specific Inhibitors of Vaccinia Orthopoxvirus: Venus Reporter Primary qHTS. actives 0.46% (n = 330,000). Potency, µM (highest dose often 36.5 µM), for the others: at the highest dose activity change, negative = inhibition, usual class: inhibitors. Vaccinia virus Venus reporter expression, fluorescence; calls by dose curve; tested in A549 cells; note: potency is the fitted concentration of half-maximal effect; nearly all actives have a fitted effect of over 30% in size
Vaccinia mCherry: qHTS for Stage-Specific Inhibitors of Vaccinia Orthopoxvirus: mCherry Reporter Primary qHTS; AID 720579, 2013; actives 0.63% (n = 310,000); Potency, µM (highest dose often 36.5 µM), for the others: top-dose activity change, negative = inhibition, usual class: inhibitors; Vaccinia virus mCherry reporter infection, fluorescence; calls by dose curve; tested in A549 cells; note: potency is the fitted concentration of half-maximal effect; nearly all actives have a fitted effect of over 35% in size
The depositor's hits bear a star; i = inactive; u = inconclusive; x = no result given; ! = not confirmed by another sample; [ ] = remark or other dose. % is set by controls: 0 for no effect and ±100 for the full control effect.

SMILES | HCMV antiviral | FMDV antiviral | HCV inhibitor | Vaccinia Venus | Vaccinia mCherry
Cc1cc(C)c2c(N)c(C(=O)Nc3ncc(C)s3)sc2n1 | -85.8* | 5.01µM* | u | -23.5% | -2.3%
CC1=C(C(=O)N(C(C)C)C(C)C)CC(CC(=O)NCc2cccs2)C(=O)N1Cc1ccc(C(C)(C)C)cc1 (configuration not stated) | -26.0 | -13.4% | x | -15.0% | 6.3%
CCc1ccc(NC(=O)CC2C(=O)N(c3ccc(OC)cc3)C(=O)N2Cc2ccc(OC)cc2)cc1 (configuration not stated) | u | 22.5% | x | -15.7% | i
O=C(NCCc1cccs1)C1CC(c2cccc(F)c2)=NO1 (configuration not stated) | -11.7 | -2.8% | 3.55µM* | -19.1% | i
CN(C)S(=O)(=O)c1ccc(NC(=O)/C=C/c2ccccc2Cl)cc1 | u | 14.2% | 8.91µM* | -29.2% | u
O=C(O)CSc1nnc(-c2ccc3c(c2)OCO3)o1 | 36.4 | -16.0% | 21.4% | -9.0% | i
CCOc1cc(/C=N/N=C(N)N)ccc1OCc1ccc(Cl)cc1 | -24.3 | -21.0% | u | -21.1% | -1.4%
Cc1cc(C)n(C(=O)CNC(=O)c2cccc(Br)c2)n1 | u | 8.4% | 11.2% | -1.5% | i
CCOc1ccc(S(=O)(=O)N2CCN(c3ccccc3)CC2)cc1C(N)=O | 0.3 | -12.5% | x | -1.3% | -11.7%
CCCCCCn1c(=O)c(C(=O)Nc2ncccc2O)c(O)c2ccccc21 | -73.0* | -18.2% | -17.3% | x | x
O=[N+]([O-])c1ccc2c(c1)CCCO[C@]21O[C@H](CCO)C[C@H](O)[C@H]1O | -15.0 | x | x | x | x
Fc1ccc(NN2CCOCC2)cc1-c1noc2ccccc12 | -5.3 | x | x | x | x
CCCCn1c(=O)c(C(=O)Nc2ccccn2)c(O)c2ccccc21 | -77.6* | -16.4% | -12.7% | x | x
Cc1ccc(NC(=O)Cn2c(=O)n(Cc3ccco3)c(=O)c3sc4ccccc4c32)cc1C | -2.6 | 0.0% | x | -13.4% | -15.2%
NC(N)=N/N=C/c1ccc(OCc2ccccc2)c(OCc2ccccc2)c1 | -102.7* | 28.4% | u | -14.8% | u
CC(C)=CCC[C@](C)(OC1OC(COC2OCC(O)C(O)C2O)C(O)C(O)C1O)C1CC[C@]2(C)C1C(O)CC1[C@@]3(C)CCC(O[C@@H]4O[C@H](CO)C(O)C(O)C4O[C@@H]4OC(CO)C(O)C(O)C4O)C(C)(C)C3CC[C@]12C (some centres not stated) | -3.8 | -22.3% | 1.2% | 2.8% | i
CCc1nnc2n1N(C(C)=O)C(c1ccc(C(C)(C)C)cc1)=C(C(C)=O)S2 | -97.7* | u | x | u | u
CCC1(c2ccc(F)cc2)NC(=O)N(CC(=O)Nc2cccc(S(=O)(=O)N3CCCCC3)c2)C1=O (configuration not stated) | -39.4 | -23.6% | 10µM* | -23.5% | -21.4%
O=C(CCCOc1ccccc1)Nc1ccc(S(=O)(=O)N2CCOCC2)cc1 | 4.3 | -14.1% | -0.9% | -27.4% | x
C=CC(=O)Nc1cccc(Oc2ccnc3[nH]ccc23)c1 | x | -14.1% | 33.6%[8.37 µM] | 5.62µM* | u
O=c1[nH]c(Cc2ccccn2)nc2scc(-c3ccccc3Cl)c12 | -83.1* | -23.5% | u | 20.2% | -18.1%
CC(C)(C)OC(=O)N1CCC(N2CCN(Cc3ccccc3)C(=O)C2=O)CC1 | 16.1 | -1.3% | x | -9.4% | -10.5%
CS(=O)(=O)c1ccc(C(=O)Nc2ccccc2N2CCOCC2)c(Cl)c1 | -7.8 | 3.3% | -9.8% | -2.4% | i
COc1ccc(OCc2nn3c(Cn4cnc5ccccc54)nnc3s2)cc1 | -68.2* | u | u | -25.3% | -3.5%
COc1ccc(C(c2nnnn2C2CCCCC2)N2CCN(C/C=C/c3ccccc3)CC2)cc1 (configuration not stated) | 14.8 | 8.4% | x | -9.9% | i
SMILES | HCMV antiviral | FMDV antiviral | HCV inhibitor | Vaccinia Venus | Vaccinia mCherry
c1cncc(-c2nnc(-c3cccnc3)nn2)c1 | 5.3 | u | u | 1.5% | -9.3%
Cc1ccc(Nc2nc(N)nc(CSc3nc4ccccc4s3)n2)cc1 | -90.9*! | 0.0% | u | u | u
CCOC(=O)c1cc(-c2ccccc2)sc1NC(=O)CN1C(=O)NC(CC)(c2ccc(F)cc2)C1=O (configuration not stated) | -8.8 | -11.5% | 10µM* | x | x
O=C(CCN1C(=O)CC1c1ccco1)N1CCOCC1 (configuration not stated) | x | -9.2% | x | -1.5% | 3.0%
O=C(O)Cc1ccc2oc(-c3cccnc3)nc2c1 | -34.3 | 4.8% | -4.1% | -2.2% | i
CN(C)S(=O)(=O)c1cccc(C(=O)Nc2ccc(N3CCOCC3)cc2)c1 | -79.0* | 1.9% | u | -3.4% | i
COC(=O)c1ccccc1NC(=O)CSc1nnnn1CC(=O)O | -10.9 | -6.9% | 38.6% | -5.2% | i
C/C(=N/NC(=O)CN(c1ccccc1)S(=O)(=O)c1ccccc1)c1ccccc1O | -98.1* | 17.4% | u | x | x
Cc1nnc(SCC(=O)c2cc(C)n(-c3ccc4c(c3)OCO4)c2C)s1 | -65.7* | x | 11.2µM* | -3.6% | -9.5%
CC(=O)N1CCC2(CC1)CN(C(c1ccccc1)c1ccccc1)C2 | x | -1.7% | x | x | x
CCCCCCCCN1C(=O)[C@H](CC(=O)N2CCCCC2)C[C@@]2(C(=O)OC)CCCCC=C12 | -1.2 | -15.7% | x | -15.0% | i
CCN(C[C@H]1N[C@@](C)(C(=O)OC)[C@H]2C(=O)N(C)C(=O)[C@@H]12)C(=O)Nc1ccc(OC)cc1 | 45.8 | -11.4% | 2.51µM* | -8.3% | -17.1%
Cc1ccc(S(=O)(=O)CCC(=O)Nc2nnc(-c3ccco3)o2)cc1 | -18.7 | -23.8% | 10.4% | u | u
O=C(Cc1cccc([N+](=O)[O-])c1)Nc1ccccc1 | -21.3 | 4.5% | x | -13.0% | i
CCNc1ccc(C(=O)OCC)cc1NC(=O)c1cccc(S(=O)(=O)N(C)c2ccccc2)c1 | -23.5 | u | 8.91µM* | -28.2% | -12.9%
Cc1ccc(S(=O)(=O)c2nc(S(=O)(=O)c3ccccc3)sc2N2CCN(C)CC2)cc1 | -99.2* | 9.0% | -9.9% | x | x
Cc1ccc(N(CCCCN2C(=O)c3ccccc3C2=O)C(=O)c2cccs2)cc1 | -83.4* | -29.1% | -1.8% | -12.6% | -21.5%
CCN(CC)CCCNc1sc(S(=O)(=O)c2ccccc2)nc1S(=O)(=O)c1ccc(Cl)cc1 | -74.5* | 20.4% | x | -12.3% | -22.0%
NC(=O)c1cc([N+](=O)[O-])ccc1NCCc1ccccc1 | -12.1 | 25.0% | 11.2µM* | x | x
Cc1cc(C(=O)COC(=O)c2ccc(N)c([N+](=O)[O-])c2)c(C)n1Cc1ccc2c(c1)OCO2 | -24.5 | -5.9% | 12.6µM* | -7.2%[7.34 µM] | -21.4%[7.34 µM]
COc1ccc(N(C(=O)CCl)C(C(=O)NCCc2ccccc2)c2cccs2)cc1 (configuration not stated) | -100.3* | 15.8µM* | 5.62µM* | u | -20.8%
COc1ccc(-c2nc3ccc(NC(=O)COC(C)=O)cc3c(=O)n2Cc2ccccc2)cc1COc1ccc(NC(C)=O)cc1 | x | x | x | -11.2% | i
CCN(C[C@H]1N[C@@](C)(C(=O)OC)[C@H]2C(=O)N(C)C(=O)[C@@H]12)C(=O)Nc1ccc(F)cc1 | 7.9 | -14.7% | -1.6% | -8.7% | -13.2%
N#Cc1ccc(NC(=O)CCc2ccc(S(=O)(=O)N3CCOCC3)cc2)cc1 | 0.1 | 28.2µM* | u | x | x
CCOc1ccccc1NC(=O)CN1c2ccccc2S(=O)(=O)c2ccccc21 | 12.0 | -7.8% | x | -7.5% | -15.6%
COc1ccc(CCNC(=O)C(=O)NCC(c2cccs2)S(=O)(=O)c2ccc(F)cc2)cc1 (configuration not stated) | -29.8 | 39.8µM* | x | -8.4% | -17.8%
CCn1c(=O)c(C(=O)Nc2ncccc2C)c(O)c2ccccc21 | u | -12.4% | 10µM* | 3.0% | i
COc1cc(OC)c(-c2nn3c(-c4n[nH]c5c4CCC5)nnc3s2)cc1OC | x | x | x | u | 7.08µM*!
